Inconclusive results are not listed. The source holds several records for some structures; these can differ, active in one and inactive in another. Activity calls are given as the source filed them. The call rests on the fitted dose curve; in most records, active means well fitted curve in the direction sought with a large enough effect in the repeat runs; inconclusive means weak or mixed curves; inactive means no such curve, though single readings can be large; an effect the other way counts as inactive or inconclusive.
What was measured:
[1] = A CellTox Green Cytotoxicity Assay to monitor cytotoxicity in HEK293 cells - 40 hour (AID 1224871); further: nearly all actives have a fitted effect of over 45% in size; further: potency means the concentration at half of the fitted maximal effect
In short: (§1)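 Real-time, in one plate: 600 HEK293 cells/well with dead-cell DNA dye, pinned compound after 5 h, 37 C incubation over 40 h; viable cells give no appreciable fluorescence.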

[2] = qHTS RealTime-Glo MT Cell Viability Assay in HEK293 cells - 16 hour (AID 1224872); further: nearly all actives have a fitted effect of over 50% in size; further: potency means the concentration at half of the fitted maximal effect; on activity change, negative = cytotoxicity: top concentration of the series differs between compounds
In short: (§2)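 HEK293 cells were seeded at 600 cells/well together with NanoLuc luciferase and cell-permeant prosubstrate, preincubated 5 h at 37 C/5% CO2, then given compound in DMSO by pintool. Luminescence from viable-cell prosubstrate reduction was read repeatedly over 40 h.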

[3] = qHTS RealTime-Glo MT Cell Viability Assay in HepG2 cells - 8 hour (AID 1224873); further: nearly all actives have a fitted effect of over 55% in size
In short: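 HepG2 cells mixed with RealTime-Glo MT reagents (NanoLuc plus cell-permeant prosubstrate) were seeded at 600 cells/well, incubated 5 h at 37 C/5% CO2, then pinned with compounds in DMSO; nonlytic luminescence tracked viability during 40 h treatment.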

[4] = A CellTox Green Cytotoxicity Assay to monitor cytotoxicity in HEK293 cells - 24 hour (AID 1224875); further: series mostly up to about 77 µM; nearly all actives have a fitted effect of over 45% in size
In short: as §1

[5] = A CellTox Green Cytotoxicity Assay to monitor cytotoxicity in HepG2 cells - 16 hour (AID 1224876); further: nearly all actives have a fitted effect of over 45% in size
In short: (§3)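 Cytotoxicity was tracked as dead-cell DNA fluorescence in HepG2 cells treated with test compounds at 37 C; each time-point value comes from one kinetic series spanning 0, 8, 16, 24, 32 and 40 h.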

[6] = qHTS RealTime-Glo MT Cell Viability Assay in HepG2 cells - 32 hour (AID 1224877); further: nearly all actives have a fitted effect of over 55% in size
In short: (§4)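 HepG2 cells were seeded at 600 cells/well together with NanoLuc luciferase and a cell-permeant prosubstrate, preincubated 5 h at 37 C/5% CO2, then pin-dosed with compounds in DMSO. Nonlytic luminescence from viable cells was read at each time point.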

[7] = A CellTox Green Cytotoxicity Assay to monitor cytotoxicity in HepG2 cells - 24 hour (AID 1224878); further: nearly all actives have a fitted effect of over 45% in size
In short: as §3

[8] = A CellTox Green Cytotoxicity Assay to monitor cytotoxicity in HepG2 cells - 40 hour (AID 1224879); further: nearly all actives have a fitted effect of over 40% in size
In short: as §3

[9] = qHTS RealTime-Glo MT Cell Viability Assay in HEK293 cells - 0 hour (AID 1224880)
In short: (§5)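 Kinetic, non-lysing viability readout. Seed HEK293 (600/well) with reagent, incubate 5 h at 37 C/5% CO2, pin 23 nL compound in DMSO, incubate at 37 C, read luminescence at 0, 8, 16, 24, 32, 40 h.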

[10] = A CellTox Green Cytotoxicity Assay to monitor cytotoxicity in HEK293 cells - 32 hour (AID 1224881); further: nearly all actives have a fitted effect of over 40% in size; further: potency means the concentration at half of the fitted maximal effect
In short: as §1

[11] = A CellTox Green Cytotoxicity Assay to monitor cytotoxicity in HepG2 cells - 0 hour (AID 1224882); further: nearly all actives have a fitted effect of over 35% in size
In short: as §3

[12] = A CellTox Green Cytotoxicity Assay to monitor cytotoxicity in HepG2 cells - 32 hour (AID 1224883); further: nearly all actives have a fitted effect of over 50% in size
In short: as §3

[13] = A CellTox Green Cytotoxicity Assay to monitor cytotoxicity in HEK293 cells - 8 hour (AID 1224884); further: nearly all actives have a fitted effect of over 35% in size
In short: as §1

[14] = qHTS RealTime-Glo MT Cell Viability Assay in HepG2 cells - 16 hour (AID 1224885); further: nearly all actives have a fitted effect of over 50% in size
In short: as §4

[15] = qHTS RealTime-Glo MT Cell Viability Assay in HEK293 cells - 8 hour (AID 1224887); further: nearly all actives have a fitted effect of over 50% in size; further: potency means the concentration at half of the fitted maximal effect; on activity change, negative = cytotoxicity: top concentration of the series differs between compounds
In short: as §5

[16] = A CellTox Green Cytotoxicity Assay to monitor cytotoxicity in HEK293 cells - 16 hour (AID 1224888); further: nearly all actives have a fitted effect of over 35% in size
In short: as §1

[17] = qHTS RealTime-Glo MT Cell Viability Assay in HepG2 cells - 0 hour (AID 1224889); further: nearly all actives have a fitted effect of over 50% in size
In short: as §4

[18] = A CellTox Green Cytotoxicity Assay to monitor cytotoxicity in HepG2 cells - 8 hour (AID 1224890); further: nearly all actives have a fitted effect of over 45% in size
In short: as §3

[19] = qHTS RealTime-Glo MT Cell Viability Assay in HEK293 cells - 40 hour (AID 1224874); details: RealTime-Glo luminescence; max response: stronger effect = lower value; further: nearly all actives have a fitted effect of over 50% in size; further: potency means the concentration at half of the fitted maximal effect
In short: as §5

[20] = qHTS RealTime-Glo MT Cell Viability Assay in HEK293 cells - 24 hour (AID 1224886); further: nearly all actives have a fitted effect of over 50% in size; further: potency means the concentration at half of the fitted maximal effect; on activity change, negative = cytotoxicity: top concentration of the series differs between compounds
In short: as §2
On the % scale 0 is the no-effect control and ±100 the full control effect.

Cc1ccc(-c2nc3ccc(C)cn3c2CC(=O)N(C)C)cc1
inactive: Potency [1] | Potency [2] | outcome [3] | Potency [4] | Potency [5] | Potency [6] | Potency [7] | Potency [8] | outcome [9] | Potency [10] | outcome [11] | Potency [12] | Potency [13] | Potency [14] | Potency [15] | Potency [16] | outcome [17] | Potency [18]

c1ccc2c(c1)CCNC2
inactive: Potency [1] | outcome [3] | Potency [4] | Potency [5] | Potency [6] | Potency [7] | Potency [8] | outcome [9] | Potency [10] | outcome [11] | Potency [12] | Potency [13] | Potency [14] | Potency [15] | Potency [16] | outcome [17] | Potency [18]

C#CC(C)(C)O
inactive: Potency [2] | outcome [3] | max response [19] 6.71% | Potency [4] | Potency [5] | Potency [6] | Potency [7] | Potency [8] | outcome [9] | Potency [10] | outcome [11] | Potency [12] | Potency [13] | Potency [14] | Potency [20] | Potency [15] | Potency [16] | Potency [18]

CCOC(=O)C(Cl)Cc1cc(-n2nc(C)n(C(F)F)c2=O)c(F)cc1Cl (configuration not stated)
inactive: Potency [1] | max response [19] 2.36% | Potency [4] | Potency [5] | Potency [6] | Potency [7] | Potency [8] | Potency [10] | outcome [11] | Potency [12] | Potency [13] | Potency [20] | Potency [16] | Potency [18]

CN(C)C1CCCCC1
inactive: Potency [1] | outcome [3] | Potency [4] | Potency [5] | Potency [6] | Potency [7] | Potency [8] | outcome [9] | Potency [10] | outcome [11] | Potency [12] | Potency [13] | Potency [14] | Potency [15] | Potency [16] | outcome [17] | Potency [18]

CON(C)C(=O)Nc1ccc(Br)c(Cl)c1
inactive: Potency [1] | outcome [3] | Potency [4] | Potency [5] | Potency [6] | Potency [7] | Potency [8] | outcome [9] | Potency [10] | outcome [11] | Potency [12] | Potency [13] | Potency [14] | Potency [16] | outcome [17] | Potency [18]

CCOC(=O)Nc1cccc(OC(=O)Nc2ccccc2)c1
inactive: Potency [1] | Potency [2] | outcome [3] | Potency [4] | Potency [5] | Potency [6] | outcome [9] | Potency [10] | outcome [11] | Potency [14] | Potency [20] | Potency [15] | Potency [16] | outcome [17] | Potency [18]

CCOC1Oc2ccc(OS(C)(=O)=O)cc2C1(C)C (configuration not stated)
inactive: Potency [1] | outcome [3] | Potency [4] | Potency [5] | Potency [6] | Potency [7] | Potency [8] | outcome [9] | Potency [10] | outcome [11] | Potency [12] | Potency [13] | Potency [14] | Potency [15] | Potency [16] | outcome [17] | Potency [18]
active: Potency [19] 34.4 µM

ClC1=C(Cl)C2(Cl)C(CBr)CC1(Cl)C2(Cl)Cl (configuration not stated)
43.6 µM (active) and inactive: Potency [2] | Potency [15]
inactive: outcome [3] | max response [19] -5.43% | Potency [5] | Potency [6] | Potency [8] | outcome [11] | Potency [12] | Potency [13] | Potency [14] | outcome [17] | Potency [18]
49 µM (active) and inactive: Potency [20]
54.9 µM (active) and inactive: Potency [1] | Potency [10]

O=C(O)C(Cl)Br (configuration not stated)
inactive: Potency [1] | Potency [2] | outcome [3] | Potency [4] | Potency [5] | Potency [6] | Potency [7] | Potency [8] | outcome [9] | Potency [10] | outcome [11] | Potency [12] | Potency [13] | Potency [14] | Potency [15] | Potency [16] | outcome [17] | Potency [18]

O=C/C=C/c1ccco1
inactive: Potency [2] | outcome [3] | max response [19] 3.04% | Potency [4] | Potency [5] | Potency [6] | Potency [7] | Potency [8] | outcome [9] | Potency [10] | outcome [11] | Potency [12] | Potency [13] | Potency [14] | Potency [20] | Potency [16] | outcome [17] | Potency [18]

Oc1ccc(Cc2ccc(O)cc2)cc1
inactive: Potency [1] | outcome [3] | Potency [4] | Potency [5] | Potency [6] | Potency [7] | outcome [9] | Potency [10] | outcome [11] | Potency [12] | Potency [14] | Potency [15] | Potency [16] | outcome [17] | Potency [18]

Clc1nc(Cl)nc(Nc2ccccc2Cl)n1
inactive: Potency [2] | outcome [3] | max response [19] 11.5% | Potency [4] | Potency [5] | Potency [6] | Potency [7] | Potency [8] | outcome [9] | Potency [10] | outcome [11] | Potency [12] | Potency [13] | Potency [14] | Potency [20] | Potency [15] | Potency [16] | outcome [17] | Potency [18]

CCCCCCC(=O)CCCCCC/C=C/C[C@@H](O)[C@H](O)[C@@](N)(CO)C(=O)O
inactive: cytotoxicity increase [1] -5.02% [at 15.8 µM] | activity change, negative = cytotoxicity [2] -2.21% [at 15.8 µM] | viability change, negative = cytotoxic [3] 1.7% [at 15.8 µM] | max response [19] 2.74% | activity change [4] -5.64% [at 15.8 µM, stronger effect = higher value] | activity change, negative = cytotoxic [6] 0.443% [at 15.8 µM] | cytotoxicity [7] -14.9% [at 15.8 µM] | cytotoxicity increase [8] -21.5% [at 15.8 µM] | activity change, negative = cytotoxicity [9] 3.85% [at 15.8 µM] | cytotoxicity increase [10] -8.63% [at 15.8 µM] | cytotoxicity [11] -17.7% [at 15.8 µM] | cytotoxicity increase [12] -23.6% [at 15.8 µM] | cytotoxicity increase [13] -3.97% [at 15.8 µM] | activity change, negative = cytotoxic [14] 1.68% [at 15.8 µM] | activity change, negative = cytotoxicity [20] -0.165% [at 15.8 µM] | activity change, negative = cytotoxicity [15] -1.55% [at 15.8 µM] | activity change [16] -6.94% [at 15.8 µM, stronger effect = higher value] | activity change, negative = cytotoxicity [17] 3.64% [at 15.8 µM]

From PubChem BioAssay (Tox21)
